Laboratory results as given in the antibiotic and cytotoxicity screens of Wong et al. (2023).
In all, about 39,000 compounds went through this assay and about 1,500 (3.8%) were called active. Only a selection was taken, and actives are over-represented in it overall.

These compounds were tested on HSkMC (human skeletal muscle cells) (assay: cytotoxicity call (relative viability < 0.9)). Details: 10 µM.
With `CC(C)(N)c1cn(C2CCN(C(=O)C3CCC(C(C)(C)C)CC3)CC2)nn1` (configuration not stated) the cytotoxicity call was “inactive”.
With `COc1ccc(-c2ccc3n(c2=O)C[C@@H]2[C@@H](CO)[C@H](C(=O)NCC4CC4)[C@H]3N2S(C)(=O)=O)cc1` the cytotoxicity call was “inactive”.
In the case of `C[C@H](CO)N1C[C@H](C)[C@H](CN(C)C(=O)NC2CCCCC2)OCCCC[C@H](C)Oc2ccc(NC(=O)Nc3ccc4c(c3)OCO4)cc2C1=O`, the cytotoxicity call was “inactive”.
In the case of `C[C@H](CCC(=O)O)[C@H]1CC[C@H]2[C@@H]3CC=C4C[C@@H](O)CC[C@]4(C)[C@H]3CC[C@]12C` [3beta-HYDROXYCHOL-5-ENIC ACID ], the cytotoxicity call was “inactive”.
For `C[C@H]1CN([C@@H](C)CO)C(=O)Cc2cc(NC(=O)c3ccncc3)ccc2O[C@H]1CN(C)C(=O)NC1CCCCC1`, the cytotoxicity call was “inactive”.
In the case of `CC(CCC(=O)O)C1CCC2C3C(O)CC4CC(O)CCC4(C)C3CCC12C` (configuration not stated), the cytotoxicity call was “inactive”.
`CCCC#Cc1ccc2c(c1)O[C@@H](CN(C)Cc1ccc3c(c1)OCO3)[C@H](C)CN([C@H](C)CO)S2(=O)=O` was tested, and the cytotoxicity call was “inactive”.
In the case of `O=C1O[C@H](c2ccccc2)[C@H](c2ccccc2)N2[C@H]1[C@@H](C(=O)NC[C@@H](O)c1ccccc1)[C@]1(C(=O)Nc3ccc(C#CC4(O)CCCCCC4)cc31)[C@H]2c1ccccc1OCCO`, the cytotoxicity call was “inactive”.
With `C[C@@H]1CCCCO[C@@H](CN(C)Cc2ccc(Cl)c(Cl)c2)[C@H](C)CN([C@@H](C)CO)C(=O)c2cc(NS(=O)(=O)c3ccc(F)cc3)ccc2O1` the cytotoxicity call was “active”.
With `C[C@@H]1CN([C@H](C)CO)C(=O)c2cccc(NC(=O)C3CCOCC3)c2O[C@@H]1CN(C)S(=O)(=O)c1cccs1` the cytotoxicity call was “inactive”.
For `COc1ccccc1C#Cc1ccc2c(c1)O[C@H](CN(C)Cc1ccncc1)[C@@H](C)CN([C@@H](C)CO)S2(=O)=O`, the cytotoxicity call was “active”.
`C[C@H]1CN([C@@H](C)CO)C(=O)Cc2cc(NS(=O)(=O)c3ccc(Cl)cc3)ccc2O[C@H]1CN(C)Cc1ccc(Cl)c(Cl)c1` was tested, and the cytotoxicity call was “active”.
With `C[C@H]1O[C@@H](O[C@H]2[C@@H](O)[C@@H](O)[C@@H](O[C@H]3CC[C@]4(C)[C@H]5CC=C6[C@H]7CC(C)(C)[C@H]8C[C@]7(C(=O)O8)[C@@H](O)C[C@]6(C)[C@@]5(C)CC[C@H]4C3(C)C)O[C@@H]2CO)[C@@H](O)[C@@H](O[C@H]2OC[C@@H](O)[C@@H](O)[C@@H]2O)[C@@H]1O` the cytotoxicity call was “inactive”.
With `COc1ccc(OC)c(CCNC(=O)CN)c1` the cytotoxicity call was “inactive”.
With `Cc1noc(C)c1NC(=O)N(C)C[C@@H]1Oc2ccc(NC(=O)Nc3cccc4ccccc34)cc2C(=O)N([C@@H](C)CO)C[C@@H]1C` the cytotoxicity call was “inactive”.
`NCC[C@H]1CC[C@@H](NC(=O)c2ccccc2F)[C@@H](CO)O1` was tested, and the cytotoxicity call was “inactive”.
For `COc1ccc([Si](C)(C)[C@@H]2[C@@H](CCO)O[C@]3(C(=O)N(Cc4ccc(N5C(=O)c6cccc7cccc5c67)cc4)c4ccccc43)[C@H]2C)cc1`, the cytotoxicity call was “inactive”.
`C[C@@H]1CN([C@H](C)CO)C(=O)c2cccc(NC(=O)Nc3ccccc3)c2O[C@H]1CN(C)Cc1ccc(Cl)c(Cl)c1` was tested, and the cytotoxicity call was “inactive”.
With `C[C@@H]1CN([C@H](C)CO)C(=O)Cc2cc(NC(=O)Cc3cn(C)c4ccccc34)ccc2O[C@H]1CN(C)Cc1ccc(C(F)(F)F)cc1` the cytotoxicity call was “inactive”.
`CO[C@@H](C(=O)N(C)C[C@H]1OCc2ccccc2-c2c(n(C)c3ccccc23)C(=O)N([C@H](C)CO)C[C@@H]1C)c1ccccc1` was tested, and the cytotoxicity call was “inactive”.
In the case of `COc1ccc(-c2cc(=O)c3c(O)cc(O[C@@H]4O[C@H](CO[C@H]5O[C@H](C)[C@@H](O)[C@H](O)[C@@H]5O)[C@@H](O)[C@H](O)[C@H]4O)cc3o2)cc1O`, the cytotoxicity call was “inactive”.
In the case of `NC[C@](O)(c1cccs1)C1CC1`, the cytotoxicity call was “inactive”.
For `COc1ccc(S(=O)(=O)Nc2ccc3c(c2)CC(=O)N([C@@H](C)CO)C[C@H](C)[C@@H](CN(C)Cc2ccc(-c4ccccc4)cc2)O3)cc1`, the cytotoxicity call was “inactive”.
`C[C@H](CO)N1C[C@H](C)[C@H](CN(C)C(=O)Cc2ccccc2)OCCCC[C@H](C)Oc2ccc(NC(=O)Nc3ccc(C(F)(F)F)cc3)cc2C1=O` was tested, and the cytotoxicity call was “inactive”.
For `C[C@@H]1CC[C@@]2(OC1)O[C@H]1C[C@H]3[C@H]4C[C@@H](O)[C@H]5C[C@@H](O[C@@H]6O[C@H](CO)[C@H](O[C@@H]7O[C@H](CO)[C@@H](O)[C@H](O[C@@H]8OC[C@@H](O)[C@H](O)[C@H]8O)[C@H]7O[C@@H]7O[C@H](CO)[C@@H](O[C@@H]8O[C@H](CO)[C@@H](O)[C@H](O)[C@H]8O)[C@H](O)[C@H]7O)[C@H](O)[C@H]6O)[C@H](O)C[C@]5(C)[C@@H]4CC[C@]3(C)[C@H]1[C@@H]2C`, the cytotoxicity call was “active”.
With `COc1ccc(S(=O)(=O)Nc2ccc3c(c2)C(=O)N([C@@H](C)CO)C[C@H](C)[C@H](CN(C)S(=O)(=O)c2cn(C)cn2)OCCCC[C@@H](C)O3)cc1` the cytotoxicity call was “inactive”.
In the case of `C[C@H](CO)N1C[C@H](C)[C@H](CN(C)C(=O)NC2CCCCC2)OCCCC[C@H](C)Oc2ccc(NC(=O)Nc3ccc(C(F)(F)F)cc3)cc2C1=O`, the cytotoxicity call was “inactive”.
For `COc1ccc2cc(-c3cc(-c4cc(Cl)cc(Cl)c4)nn3[C@@H](C)c3ccc(C(=O)NCCC(=O)O)cc3)ccc2c1`, the cytotoxicity call was “active”.
In the case of `Cc1ccc(S(=O)(=O)N(C)C[C@@H]2Oc3ccc(NC(=O)Nc4ccc(C(F)(F)F)cc4)cc3C(=O)N([C@@H](C)CO)C[C@@H]2C)cc1`, the cytotoxicity call was “inactive”.
For `C[C@H](CO)N1C[C@H](C)[C@@H](CN(C)Cc2ccc(C(F)(F)F)cc2)Oc2c(NC(=O)Nc3ccc(C(F)(F)F)cc3)cccc2C1=O`, the cytotoxicity call was “inactive”.
With `C[C@H]1CCCCO[C@H](CN(C)C(=O)CCC(F)(F)F)[C@@H](C)CN([C@@H](C)CO)C(=O)c2cc(NC(=O)CCC(F)(F)F)ccc2O1` the cytotoxicity call was “inactive”.
In the case of `O=C(C[C@@H]1CC[C@H]2[C@@H](COC[C@H](O)CN2S(=O)(=O)c2ccc(F)cc2)O1)N[C@H]1CCN(Cc2ccccc2)C1`, the cytotoxicity call was “inactive”.
With `C[C@@H]1CN([C@@H](C)CO)C(=O)Cc2cc(NC(=O)Cc3cn(C)c4ccccc34)ccc2O[C@H]1CN(C)C(=O)Nc1cccc2ccccc12` the cytotoxicity call was “inactive”.
In the case of `C[C@H]1CN([C@@H](C)CO)C(=O)c2cc(NS(=O)(=O)c3cn(C)cn3)ccc2O[C@@H]1CN(C)C(=O)Nc1ccccc1`, the cytotoxicity call was “inactive”.
For `COc1ccc(S(=O)(=O)Nc2ccc3c(c2)C(=O)N([C@@H](C)CO)C[C@H](C)[C@@H](CN(C)C(=O)Nc2c(C)noc2C)O3)cc1`, the cytotoxicity call was “inactive”.
For `C[C@@H]1CCCCO[C@@H](CN(C)C(=O)Nc2ccc3c(c2)OCO3)[C@@H](C)CN([C@H](C)CO)C(=O)c2cc(NC(=O)CCCCCC(=O)Nc3ccccc3N)ccc2O1`, the cytotoxicity call was “inactive”.
`C[C@H]1CN([C@@H](C)CO)C(=O)c2cc(NS(=O)(=O)c3ccccc3)ccc2O[C@@H]1CN(C)Cc1ccc(Cl)c(Cl)c1` was tested, and the cytotoxicity call was “inactive”.
In the case of `Oc1ccc(C2(c3ccccc3F)CCC(F)(F)CC2)cc1`, the cytotoxicity call was “inactive”.
In the case of `O=C(C[C@@H]1C=C[C@@H](NC(=O)c2ccc(F)cc2)[C@H](CO)O1)NCc1ccncn1`, the cytotoxicity call was “inactive”.
With `C[C@@H]1CN([C@H](C)CO)C(=O)c2cccc(NC(=O)Nc3ccc(C(F)(F)F)cc3)c2O[C@@H]1CN(C)Cc1ccc(Oc2ccccc2)cc1` the cytotoxicity call was “active”.
For `C[C@H](CO)N1C[C@H](C)[C@@H](CN(C)S(=O)(=O)c2ccc(Cl)cc2)Oc2c(NS(C)(=O)=O)cccc2C1=O`, the cytotoxicity call was “inactive”.
With `C[C@H](CO)N1C[C@H](C)[C@H](CN(C)C(=O)Nc2cccc(C(F)(F)F)c2)OCc2ccccc2-c2c(n(C)c3ccccc23)C1=O` the cytotoxicity call was “active”.
